# Measured values published in the supplement of paper PMC10121225.
# Structures can show the parent of a compound that is named as a salt.
# Test system: hN + hpA co-culture (H1 iNGN2 human neurons + human primary astrocytes)
# Test: presynaptic density (SYNAPSIN1 puncta per MAP2 neurite area), Z-score vs DMSO controls; higher = more presynaptic puncta (synapse-promoting)
# Details: 3 µM; 72 h
# 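Further: immunostained co-cultures imaged by high-content microscopy, Z-score per plate against mean and SD of 0.1% DMSO wells, compounds added on differentiation day 18, analysed day 21.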
row,Compound,presynaptic density (Z-score)
1,CCOC(=O)C1=C(N)Oc2ccc(Br)cc2C1C(C#N)C(=O)OCC (configuration not stated),0.81
2,CC1(C)CCC(c2ccc(Cl)cc2)=C(CN2CCN(c3ccc(C(=O)NS(=O)(=O)c4ccc(N[C@H](CCN5CCOCC5)CSc5ccccc5)c(S(=O)(=O)C(F)(F)F)c4)cc3)CC2)C1,0.29
3,CC(NC(=O)Cc1cc(F)cc(F)c1)C(=O)NC1C(=O)N(C)c2ccccc2-c2ccccc21 (configuration not stated),-0.744
4,CS(=O)(=O)c1ccc(-c2cnc(N)c(C(=O)Nc3ccccc3)n2)cc1,-0.463
5,CN(C)CCc1c[nH]c2ccc(Cn3cncn3)cc12,-0.227
6,O=C(Nc1cccc(Nc2ncc(Br)c(NCCc3cnc[nH]3)n2)c1)N1CCCC1,-0.439
7,c1ccc(CC2=NCCN2)cc1 [Tolazoline HCl],-0.161
8,COc1cc(OC)c(/C=C/S(=O)(=O)Cc2ccc(OC)c(NCC(=O)O)c2)c(OC)c1,-3.31
9,O=C(Nc1ccccc1-c1cn2c(CN3CCNCC3)csc2n1)c1cnc2ccccc2n1,-1.26
10,O=C1NC(=O)C(c2ccccc2[N+](=O)[O-])=C1Nc1ccc(O)c(Cl)c1,-0.662
11,Oc1ncnc2[nH]ncc12 [Allopurinol],-0.774
12,CC#CCn1c(N2CCC[C@@H](N)C2)nc2c1c(=O)n(Cc1nc(C)c3ccccc3n1)c(=O)n2C [Linagliptin],0.688
13,CC1C(=O)OC2C(O)C34C5CC(C(C)(C)C)C36C(OC(=O)C6O)OC4(C(=O)O5)C12O (configuration not stated) [Ginkgolide B],-0.504
14,CCOc1ccc(Cc2cc([C@@H]3O[C@H](CO)[C@@H](O)[C@H](O)[C@H]3O)ccc2Cl)cc1 [Dapagliflozin],0.756
15,CC1(C)CCC(CN2CCN(c3ccc(C(=O)NS(=O)(=O)c4ccc(NCC5CCOCC5)c([N+](=O)[O-])c4)c(Oc4cnc5[nH]ccc5c4)c3)CC2)=C(c2ccc(Cl)cc2)C1,-1.11
16,Cc1ccc(C(=O)N(CCCN)[C@@H](c2oc3cc(Cl)ccc3c(=O)c2Cc2ccccc2)C(C)C)cc1,-3.49
17,COc1ccc2[nH]c([S@@+]([O-])Cc3ncc(C)c(OC)c3C)nc2c1 [Esomeprazole Sodium],0.0968
18,CC(C)c1ccc(NC(=O)Cn2cnc3c2c(=O)n(C)c(=O)n3C)cc1,-0.215
19,Cc1cc(Nc2cc(CN3CCOCC3)c3nc(C)c(Cc4ccc(Cl)cc4F)n3n2)n[nH]1,-1.8
20,C[S+]([O-])c1ccc(-c2nc(-c3ccc(F)cc3)c(-c3ccncc3)[nH]2)cc1 (configuration not stated),-1.11
21,Cc1cc(NC(=O)Nc2ccc(N(C)C)cc2)c2cc(F)cc(F)c2n1,0.301
22,Cc1cc([C@@H](C)Nc2ccccc2C(=O)O)c2nc(N3CCOCC3)cc(=O)n2c1,-0.243
23,Cc1ccc(S(=O)(=O)n2c(N)nc3ccccc32)cc1 [ML130 (Nodinitib-1)],0.396
24,CC1=C(C(=O)Nc2cc3cn[nH]c3cc2F)C(c2ccc(C(F)(F)F)cc2)CC(=O)N1 (configuration not stated),1.88
25,c1ccc(NCc2ccc(CNc3ccccn3)cc2)nc1,-0.658
26,O=S(=O)(NCCNCC=Cc1ccc(Br)cc1)c1cccc2cnccc12,-0.0684
27,OC[C@H]1O[C@@H](c2ccc(Cl)c(Cc3ccc(O[C@H]4CCOC4)cc3)c2)[C@H](O)[C@@H](O)[C@@H]1O,-0.331
